Bioassay records as filed in PubChem BioAssay.
Sampled rows, rich in hits. Any-hit rate of the full collection: about 21%.
DT40 TDP1 no CPT – qHTS for Inhibitors of human tyrosyl-DNA phosphodiesterase 1 (TDP1): qHTS in cells in absence of CPT | DT40 Tdp1-/- hTDP1 cells, no CPT, ATP luminescence, 48 h | Potency, µM (series often up to 46.2 µM), without a hit: top-dose activity change, negative = growth inhibition, hits mostly inhibitors | 420,000 tested, 15% active; also: potency is read from the fitted curve at half-maximal effect; % is scaled to controls: 0 for no effect and ±100 for the full control effect; nearly all actives have a fitted effect of over 55% in size
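No-CPT arm: Tdp1-/-;hTDP1 DT40 cells (400/well) plus compounds, incubated ≥48 hr at 37 °C. Readout CellTiter-Glo luminescence.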
DT40 TDP1 CPT – growth inhibition of DT40 Tdp1-/-;hTDP1 cells with camptothecin (screen for TDP1 inhibitors); chicken DT40 Tdp1-/-;hTDP1 cells + 20 nM CPT, ATP luminescence, 48 h; Potency, µM (highest dose often 46.2 µM), inactives show at the top dose activity change, negative = growth inhibition, usual class: inhibitors; 420,000 tested, 12% active; AID 686979; also: potency is read from the fitted curve at half-maximal effect; % is scaled to controls: 0 for no effect and ±100 for the full control effect; nearly all actives have a fitted effect of over 55% in size
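Chicken DT40 Tdp1-/- cells stably complemented with human TDP1 were seeded at 400 cells/well in medium containing 20 nM camptothecin, exposed to pin-transferred compounds, and grown at 37 °C for at least 48 hr. Viability was read as ATP luminescence.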
D3 ag – D3 dopamine receptor (human) agonism | P35462 | D3R DiscoveRx beta-arrestin cells, luminescence, 90 min | max activation, % | 410,000 tested, 0.58% active; in the data active = max activation above about 30%; also: 0% is about no effect
Target sequence (P35462 whole entry, looked up): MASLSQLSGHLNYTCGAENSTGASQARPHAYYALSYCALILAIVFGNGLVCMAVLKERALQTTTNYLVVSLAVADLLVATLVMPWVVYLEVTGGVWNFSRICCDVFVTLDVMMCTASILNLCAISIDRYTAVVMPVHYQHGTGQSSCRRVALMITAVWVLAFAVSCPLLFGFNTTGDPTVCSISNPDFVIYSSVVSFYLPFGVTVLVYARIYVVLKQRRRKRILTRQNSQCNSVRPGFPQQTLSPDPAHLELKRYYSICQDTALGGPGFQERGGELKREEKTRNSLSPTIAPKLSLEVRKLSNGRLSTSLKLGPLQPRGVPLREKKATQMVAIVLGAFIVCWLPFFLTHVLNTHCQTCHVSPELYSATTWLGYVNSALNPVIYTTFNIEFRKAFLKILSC
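Cells at 1500/well, incubated overnight, then treated with pinned compounds (dopamine as control) for 90 min at 37 degrees C. DiscoveRx reagent added for 30 - 60 minutes at room temperature; luminescence read.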
D3 antag – blocks the human D3 dopamine receptor. D3R cells, DiscoveRx beta-arrestin luminescence, antagonist mode; hits give low values. P35462. 360,000 tested, 2.5% active. max response, negative = inhibition, %; in the data active = max response below about -50%; inconclusive = no clear call, values can overlap the other calls; also: % is scaled to controls: 0 for no effect and ±100 for the full control effect
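Cells expressing the human receptor were seeded at 1500 cells/well, incubated overnight at 37 degrees C in 5% CO2, then exposed to library compounds with dopamine controls for 90 minutes at 37 degrees C before luminescent detection.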
ClpP mod – qHTS Assay for Activators of ClpP; Potency, µM (highest dose often 57.5 µM), without a hit: at the highest dose activity change, negative = active; 340,000 tested, 1.9% active; ATP-dependent Clp protease proteolytic subunit (Bacillus subtilis (strain 168)), P80244; AID 651965, 2013; purified B. subtilis ClpP, FRET peptide cleavage, 20 min; active = well fitted falling curve with a large enough effect; inconclusive = small, poorly fitted or top-dose-only effect; inactive = no such curve, though single readings can be large or run the other way; also: potency is read from the fitted curve at half-maximal effect; the source files actives as falling curves though it sought activators and does not explain the sign; nearly all actives have a fitted effect of over 65% in size
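Buffer: 100 mM Tris/HCl pH8, 100 mM KCl, 0.05% low protease BSA, 2.5% glycerol, 0.01% Tween-20. ClpP 10 microg/mL final; 20 min RT; delta FRET normalized to ADEP and DMSO controls.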
IL1B secr inh – inflammasome signaling inhibition, IL-1 beta readout. activity change, % at 57.5 µM. 360,000 tested, 4.7% active. THP-1 LPS/ATP IL-1B secretion, AlphaLISA, 16 h; hits give low values; in the data active = activity change below about -50%; inconclusive = mostly about -30% to -49%; also: % is scaled to controls: 0 for no effect and ±100 for the full control effect
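THP-1 cells pretreated 1 hr with compounds (up to 57.5 uM final), then stimulated with LPS (250 ng/mL final) plus ATP (1.25 mM final); secreted IL-1B measured by AlphaLISA after 16 hr, decreased signal indicating inhibition.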
* marks the source's active call; other numbers are inactive results; ? = inconclusive; . = no result given; [ ] = another dose, or the depositor's remark. Unless noted, calls follow the shape of the dose curve; as a rule, active = well fitted inhibition curve with a large enough effect; inconclusive = small, poorly fitted or top-dose-only effect; inactive = flat fitted curve, though single readings scatter.

SMILES	DT40 TDP1 no CPT	DT40 TDP1 CPT	D3 ag	D3 antag	ClpP mod	IL1B secr inh
CCn1cc(/C=C/C(=O)Nc2ccc(C)cc2Br)cn1	?	15.8%	-13.8	-3.0	-2.0%	-28.8
CCC1=C(OC(=O)N(CC)CC)N2C(=O)OC(=NCCc3c[nH]c4ccccc34)[C@]2(C)[C@H]2C1=CC[C@H]1C(=O)N(C)C(=O)[C@H]12	-21.2%	?	8.1	-4.8	0.0%	1.0
COc1ccc(CNC(=O)Cn2c(=O)oc3cc(S(=O)(=O)N4CCCCCC4)ccc32)cc1	16.4µM*	13µM*	1.6	.	-0.1%	.
COC(=O)C1CCN(C(=O)c2cc(-c3ccco3)nc3ccccc23)CC1	?	-25.3%	2.4	7.0	4.7%	21.9
CCOc1cccc(C(=O)Nc2nc3c(s2)CC(C(C)(C)C)CC3)c1 (configuration not stated)	20.6µM*	20.6µM*	5.2	.	?	.
Cc1cc(C)c(C(=O)COC(=O)c2c(C)noc2C)cc1C	?	-22.3%	-1.4	2.2	-1.6%	14.9
COC(=O)c1ccc2c(c1)C(C)(C)C(/C=C/c1ccc(OC)c(OC)c1OC)=[N+]2C	0.651µM*	0.82µM*	-20.8	-87.9*	?	-116.5*
Cc1cccc(-c2nc3c(c(SCC(=O)N4CCOCC4)n2)Cc2c(CO)cnc(C)c2O3)c1	3.66µM*	?	0.2	55.3	0.3%	?
CCC(C)[C@H](NC(=O)NCc1ccc(F)cc1)C(=O)O (some centres not stated)	1.3%	1.7%	-1.5	23.6	-0.2%	23.2
CCOc1ccccc1CNC(=O)c1cccn1-c1nnc(N2CCCCC2)s1	?	?	-13.1	.	-1.6%	.
CC1CC(C)CN(S(=O)(=O)N2CCC(C(=O)NCCC3=CCCCC3)CC2)C1 (configuration not stated)	-6.8%	-4.1%	0.8	11.4	-0.5%	12.8
O=C(NCCN1CCCCC1)c1cc(OCC(F)(F)F)ccc1OCC(F)(F)F	-7.4%	3.4%	0.9	-53.0*	?	-18.6
COc1ccc(CCNS(=O)(=O)c2cc(C(=O)O)c(Cl)cc2Cl)cc1	-16.7%	-2.9%	-4.6	0.3	0.4%	21.0
COc1cc2c(-c3ccccc3)c(C)oc2cc1/C=N/NC(N)=S	?	?	0.6	0.0	-26.0%	14.4
COc1ccccc1/C=C/C=N/n1c(-c2ccc(Cl)cc2)n[nH]c1=S	16.4µM*	?	-17.9	-62.6*	3.1%	11.9
COc1ccc([C@H]2CC(=O)C[C@@H](CCn3cc(-c4nccn4C)nn3)O2)cc1	-18.3%	4.6%	3.3	6.5	-2.8%	-4.4
CC(=O)Nc1ccc(S(=O)(=O)N(C)CC(=O)OCC(=O)NCc2ccco2)cc1	17.7%	-11.2%	-15.9	-1.7	-3.7%	3.9
COc1ccc(CCNC(=O)CCSc2nc(-c3ccco3)cc(C(F)(F)F)n2)cc1OC	16.4µM*	14.6µM*	6.5	48.9	2.4%	?
CCOc1ccc(C(=O)CC(Sc2ccc(C)cc2)C(=O)O)cc1 (configuration not stated)	?	?	-5.1	-28.0	.	?
CCCCCCCCNC(=O)c1cccnc1SCC(=O)Nc1ccccc1OC	20.6µM*	?	5.4	-3.8	2.8%	15.0
CCCn1nnc(NC(=S)NC(=O)CC)n1	18.4µM*	23.1µM*	2.4	-11.3	1.8%	-1.0
COc1ccc(C2NC(=O)NC3=C2CCc2ccccc23)cc1 (configuration not stated)	?	?	7.4	71.6	15.8µM*	9.4
O=C(Nc1ncnc2sc3c(c12)CCCCC3)c1ccc(F)cc1	?	?	8.9	-16.7	0.5%	0.0
CCOc1ccc2oc(-c3ccccc3)c(C(=O)N(C)C)c2c1	18.4µM*	?	8.3	42.8	25.1µM*	-0.3
NC(=O)Cn1c(=O)n(Cc2ccco2)c(=O)c2c3c(sc21)CCCCC3	-21.7%	-15.4%	4.1	-12.3	1.8%	24.8
CC(C)CC(NC(=O)C1CCC(C)CC1)C(=O)N1CCN(c2ccccn2)CC1 (configuration not stated)	23.1µM*	16.4µM*	-7.5	0.0	4.0%	-18.1
